# This is a sample that favours compounds with a hit; in the whole collection about 18% have one here.
# GCN5L2 inh: blocks human GCN5L2 histone acetyltransferase; Q92830; GCN5L2 HAT assay, ThioGlo1 CoA-SH fluorescence; Potency, µM (highest dose often 58.9 µM), without a hit: top-dose activity change, negative = inhibition, actives largely listed as inhibitors; 390,000 tested, 0.21% active
#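 Free CoA generated was detected with ThioGlo1 (50uM) fluorescence at Ex340nm/Em540nm, read immediately and after 20 min at room temperature. Enzyme, 20 nM in HEPES pH 7.5 buffer, saw compounds 15 min before adding 75uM H3(1-25) peptide and 70uM acetyl-CoA.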
# DT40 TDP1 no CPT: qHTS for Inhibitors of human tyrosyl-DNA phosphodiesterase 1 (TDP1): qHTS in cells in absence of CPT | DT40 Tdp1-/- hTDP1 cells, no CPT, ATP luminescence, 48 h | Potency, µM (top dose mostly 46.2 µM), for the others: at the highest dose activity change, negative = growth inhibition, hits mostly inhibitors | 420,000 tested, 15% active; further: nearly all actives have a fitted effect of over 55% in size
#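 Cells were dispensed at 400 per well, compounds added by pin tool, plates incubated ≥48 hr at 37 °C, then CellTiter-Glo added for 30 min at room temperature before luminescence reading. Line: DT40 Tdp1-/- complemented with hTDP1; camptothecin omitted.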
# TDP1 block: blocks human tyrosyl-DNA phosphodiesterase 1; Q9NUW8; recombinant TDP1, AlphaScreen DNA substrate cleavage; Potency, µM (highest dose often 130 µM), for inactives: top-dose activity change, negative = inhibition, actives largely listed as inhibitors; 350,000 tested, 0.28% active; AID 485290; further: nearly all actives have a fitted effect of over 40% in size
#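 Here, a 5' biotin and 3' phosphotyrosine-FITC DNA oligonucleotide reports Tdp1 activity: intact substrate bridges AlphaScreen beads, while cleavage leaves a 3' phosphate and drops signal. All incubations at room temperature.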
# PLK1 PBD block: inhibitors of human PLK1 polo-box domain binding | P53350 | Plk1 PBD binding of FITC phosphopeptide, fluorescence polarization | Potency, µM, for inactives: max response, negative = inhibition, usual class: inhibitors | 360,000 tested, 2.8% active | AID 720504; further: series mostly up to about 57 µM; nearly all actives have a fitted effect of over 65% in size
# Target sequence (P53350 whole entry, looked up, the tested form may be a part): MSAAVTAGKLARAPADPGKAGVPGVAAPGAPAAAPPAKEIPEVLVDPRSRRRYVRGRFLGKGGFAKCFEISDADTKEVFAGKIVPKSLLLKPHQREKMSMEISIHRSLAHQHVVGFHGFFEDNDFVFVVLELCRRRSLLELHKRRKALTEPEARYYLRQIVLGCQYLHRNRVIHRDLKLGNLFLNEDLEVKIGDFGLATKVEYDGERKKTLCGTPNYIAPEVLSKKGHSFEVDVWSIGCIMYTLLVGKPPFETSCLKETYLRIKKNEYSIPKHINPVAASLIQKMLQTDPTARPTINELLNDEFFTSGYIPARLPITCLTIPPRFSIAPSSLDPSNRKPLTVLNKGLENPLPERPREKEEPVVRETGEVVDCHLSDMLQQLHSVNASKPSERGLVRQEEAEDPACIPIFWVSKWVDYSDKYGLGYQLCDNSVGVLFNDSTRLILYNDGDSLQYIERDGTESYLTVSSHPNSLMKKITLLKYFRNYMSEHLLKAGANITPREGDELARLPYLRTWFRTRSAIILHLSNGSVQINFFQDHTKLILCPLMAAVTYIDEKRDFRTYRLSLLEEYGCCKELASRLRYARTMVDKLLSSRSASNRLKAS
# TDP1 cell CPT: growth inhibition of DT40 Tdp1-/-;hTDP1 cells with camptothecin (screen for TDP1 inhibitors); chicken DT40 Tdp1-/-;hTDP1 cells + 20 nM CPT, ATP luminescence, 48 h; Potency, µM (highest dose often 46.2 µM), for the others: at the top dose activity change, negative = growth inhibition, usual class: inhibitors; 420,000 tested, 12% active; AID 686979; further: nearly all actives have a fitted effect of over 55% in size
#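 Chicken DT40 Tdp1-/- cells complemented with human TDP1, 400 cells/well, exposed to compounds plus 20 nM camptothecin for at least 48 h at 37 C; viability read as ATP content by CellTiter-Glo luminescence.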
# VDR inh: inhibitors of human vitamin D receptor. Potency, µM, without a hit: max response, negative = inhibition, actives largely listed as inhibitors. P11473. 400,000 tested, 0.93% active. VDR-SRC2-3 peptide fluorescence polarization, 2 h. AID 504847
#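 Reagent solutions, kept cold and dark, are dispensed first; compounds are then pinned in at 23 nl, plates briefly spun, and incubated 2 h at ambient temperature. Inhibition of VDR–SRC2-3 peptide binding is read by fluorescence polarization.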
# The depositor's hits bear a star; u = inconclusive; x = no result given; [ ] = remark or other dose. The call rests on the fitted dose curve; in most records, active means well fitted curve in the direction sought with a large enough effect; inconclusive means small, poorly fitted or top-dose-only effect, or another doubt; inactive means no such curve, though single readings can be large; an effect the other way counts as inactive or inconclusive. On the % scale 0 is the no-effect control and ±100 the full control effect; potency means the concentration at half of the fitted maximal effect.
SMILES,GCN5L2 inh,DT40 TDP1 no CPT,TDP1 block,PLK1 PBD block,TDP1 cell CPT,VDR inh
COC(=O)[C@]12CCCCC=C1N(Cc1ccc3c(c1)OCO3)C(=O)[C@H](CC(=O)NCc1ccc(C)o1)C2,x,u,x,-2.3%,u,x
CCCCOc1ccc(CNC(=O)C2CCCN(c3nnc(-n4c(C)ccc4C)s3)C2)cc1 (stereo not given),-6.5%,u,5.1%,x,u,10.2%
CSc1ccccc1NC(=S)N/N=C/c1cccn1Cc1ccc(F)cc1,-17.6%,23.1µM*,7.5%,0.3%,u,13.5%
S=C(CN1CCCC1=S)N1CCOCC1,x,-11.7%,x,-15.3%,0.1%,-2.3%
Cc1sc2nc3c(C(=O)N4CCCC4)cc(C(=O)c4ccccc4O)cn3c(=O)c2c1C,-10.6%,13µM*,-5.5%,23.8µM*,u,-8.0%
O=C(/C=C/c1ccc(OCCCF)cc1)Nc1ccnc(-c2cccnc2)n1,-12.5%,u,0.0%,13.0%,u,-17.5%
Cc1ccc(C)c(NC(=O)CN2C(=O)c3cccc4cccc2c34)c1,0.1%,u,0.0%,x,u,-0.5%
O=C1C(Cl)=C(Nc2cccc(O)c2)C(=O)N1Cc1ccccc1,-9.7%,u,0.0%,26.7µM*,23.1µM*,3.2%
c1cncc(CNc2nc(-c3ccc4c(c3)OCO4)nc3ccccc23)c1,-20.1%,u,-0.2%[56.1 µM],x,u,-15.5%
Cc1nc2ncc(Br)cc2[nH]1,3.3%,-2.6%,-1.3%,-11.9%,2.2%,-19.9%
COCC1CCN(C(=O)c2cc(COc3ccc(OC)c4ccccc34)on2)C1 (stereo not given),x,u,x,-4.6%,u,7.9%
CC(C)(C)NC(=O)C(c1ccc(Cl)cc1)N(Cc1ccco1)C(=O)CCl (stereo not given),-0.8%,2.91µM*,x,-21.5%,4.61µM*,-18.3%
Cc1cc(C)cc(Nc2cc(C(=O)NCCCN(Cc3ccccc3)C(C)C)c3ccccc3n2)c1,-18.8%,3.26µM*,2.8%,x,3.26µM*,-5.6%
COC(=O)c1c(NC(=O)c2ccco2)sc(C(=O)Nc2ccc(F)cc2)c1C,-6.4%,23.1µM*,-2.0%,-0.4%,u,-1.9%
COC(=O)Cc1c(C)c2ccc3c(c2oc1=O)CN(Cc1ccc(Cl)cc1)CO3,u,u,0.0%,x,u,5.6%
O=C(CSc1nnnn1-c1ccccc1)Nc1ncc2c(n1)CC(c1ccccc1)CC2=O (stereo not given),-6.1%,u,-6.8%,-7.7%,15.8µM*,-10.6%
O=C(NCc1nc2ccccc2[nH]1)c1ccco1,2.7%,8.8%,4.4%,1.2%,1.7%,-9.9%
Cc1c(Cl)cccc1-c1ccc(CNCc2ccccn2)o1,-7.5%,u,x,-0.3%,u,-20.4%
Cc1ccc(-c2nc3cc(Br)cnc3nc2-c2ccc(C)cc2)cc1,-0.7%,u,3.8%,-15.6%,14.6µM*,5.1%
O=C(Nc1ccccc1)N1CCCC2(CCN(C(=O)c3cc(C(F)(F)F)cc(C(F)(F)F)c3)CC2)C1,0.9%,u,x,x,u,6.6%
COCCCN(C(=O)Cc1ccc(S(=O)(=O)N2CCOCC2)s1)c1c(N)n(Cc2ccccc2)c(=O)[nH]c1=O,x,17.9%,x,-3.8%,-5.0%,1.8%
Cc1c[nH]c(=O)c([N+](=O)[O-])c1,-3.3%,2.2%,x,-7.4%,-5.5%,28.0%
CCCCCCSC1=C(C#N)C(=O)NC2(CCCCC2)S1,-26.5%,-9.8%,7.7%,26.7µM*,1.6%,u
COc1cc(NC(C)CCCN)c2nc(C)ccc2c1Oc1ccc(F)cc1 (stereo not given),x,10.3µM*,x,-11.8%,25.9µM*,x
CC(C)CN(C(=O)CSc1nnc(-c2ccco2)o1)c1c(N)n(Cc2ccccc2)c(=O)[nH]c1=O,-8.5%,0.5%,0.5%,u,-1.9%,-7.2%
SMILES,GCN5L2 inh,DT40 TDP1 no CPT,TDP1 block,PLK1 PBD block,TDP1 cell CPT,VDR inh
CN(C)/C=N/c1nc2nccc(-c3cccc(Cl)c3)n2n1,-20.0%,-3.7%,2.6%,26.7µM*,u,-25.2%
O=C(NCc1ccco1)c1cc2nc(-c3ccc4c(c3)OCO4)cc(C(F)(F)F)n2n1,-13.9%,18.4µM*,5.8%,-14.0%,u,-11.2%
COC(=O)[C@]12CCCCC=C1N(CCc1ccc(OC)c(OC)c1)C(=O)[C@H](CC(=O)NCc1ccc(OC)c(OC)c1)C2,x,16.4µM*,x,-1.7%,29.1µM*,x
COc1ccc(NC(=O)C2CCCN2S(=O)(=O)c2ccc3c(c2)CCC(=O)N3)c(OC)c1 (stereo not given),0.1%,16.4µM*,1.3%,-20.3%,13µM*,-12.3%
COc1cc(-c2nnc(SCC(=O)c3cc(C)n(CC4CCCO4)c3C)o2)cc(OC)c1OC (stereo not given),-12.3%,u,9.1%,-7.6%,20.6µM*,-9.9%
S=C(NCCc1ccccc1)N1CCN(Cc2ccccc2)CC1,0.7%,u,2.3%,-4.3%,29.1µM*,-1.2%
CCOc1ccc(NC(=O)CSc2nccn2C2CCCC2)cc1,-11.1%,u,7.4%,x,-6.3%,-1.1%
CCOC(=O)[C@]12CCCC=C1N(Cc1ccc3c(c1)OCO3)C(=O)[C@H](CC(=O)NCCC(C)C)C2,x,u,x,-6.3%,u,x
Cc1ccc([C@H]2C(C(=O)O)=CC[C@@H](c3ccc(C(C)C)cc3)N2S(=O)(=O)c2ccc(C)cc2)cc1,u,-2.8%,2.4%,23.8µM*,-4.4%,-16.2%
O=c1cnc2cncnc2n1Cc1ccc(F)cc1,-5.0%,4.11µM*,x,x,4.11µM*,u
O=C(Cc1ccccc1)Nc1c(C(=O)Nc2ccccc2F)oc2ccccc12,1.6%,u,3.8%,x,u,-10.8%
CCc1ccc2nc(N(Cc3cccnc3)C(=O)Cc3ccccc3)sc2c1,-17.1%,u,7.8%,x,u,3.1%
Cc1snc(S(=O)(=O)/C(C#N)=N/Nc2cccc(C(F)(F)F)c2)c1C#N,-2.1%,u,7.5%,u,16.4µM*,-9.7%
CCCN1Cc2cccc(C(=O)Nc3cc(OC)cc(OC)c3)c2C1=O,-0.4%,-20.9%,0.0%,-7.8%,-22.2%,-1.7%
O=C1COc2ccc(-c3cc(-c4ccc(F)cc4)c4c(n3)-c3cc(Cl)ccc3OC4)cc2N1,0.9%,u,3.2%,x,u,-16.4%
COCCN=C1N[C@@H](c2cccc(C(F)(F)F)c2)C(C(=O)OC)=C(C)N1Cc1ccccc1,1.1%,10.3µM*,x,-8.5%,13µM*,-4.0%
